Activity calls are given as the source filed them. The calls were made as follows: active = hit-call score of the fitted dose curve at least 0.9, where 1 is the maximum; inactive = score below 0.9.
Assays:
[1] = ATG_GLI_CIS: Attagene CIS-FACTORIAL HepG2 Assay for human Zinc Finger Protein GLI1 (AID 2282945); conditions: HepG2, Attagene cis-factorial reporter mRNA, GLI element; actives raise or lower the signal
Method in brief: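 Transiently transfected HepG2 cells report endogenous transcription factor activity via cis-element-driven reporter units. After 24 h compound exposure, reporter mRNA was measured by RT-PCR with capillary electrophoresis; bidirectional fitting against DMSO baseline.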

[2] = ATG_GRE_CIS: Attagene CIS-FACTORIAL HepG2 Assay for human Glucocorticoid Response Elements (GRE) (AID 2282947); conditions: HepG2 GRE cis-reporter, Attagene multiplex mRNA; actives raise or lower the signal
Method in brief: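 Fluorescence intensity of reporter-specific cDNA fragments, separated by capillary electrophoresis, provides the signal. Constructs carry cis-regulating promoters in transiently transfected HepG2 liver cells; 24 h incubation; fitting is bidirectional against DMSO.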

[3] = ATG_ISRE_CIS: Attagene CIS-FACTORIAL HepG2 Assay for human Interferon Regulatory Factor 1 (IRF1) binding to an Interferon-Stimulated Response Element (ISRE) (AID 2282948); conditions: HepG2 ISRE cis-reporter (Attagene), mRNA transcription readout; actives raise or lower the signal
Method in brief: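 Signal reflects induction or loss of ISRE-linked reporter mRNA in transiently transfected HepG2 cells after a 24 h treatment, detected by fluorescent RT-PCR fragments on capillary electrophoresis and normalised to DMSO.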

[4] = ATG_M_32_CIS: Attagene CIS-FACTORIAL HepG2 Assay for M32 Transcription Factor (Internal Marker) (AID 2282949); conditions: HepG2 Attagene cis-factorial M32 reporter, mRNA; actives raise or lower the signal;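 also: background control marker of the multiplexed CIS panel rather than a real target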
Method in brief: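 HepG2 human liver cells transiently transfected with cis-promoter-driven multiple reporter transcription units, dosed 24 h. Reporter mRNA quantified by RT-PCR, FAM-labelled primer extension, HpaI digest and capillary electrophoresis; bidirectional fit versus DMSO baseline.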

[5] = ATG_M_06_CIS: Attagene CIS-FACTORIAL HepG2 Assay for M06 Transcription Factor (Internal Marker) (AID 2282950); conditions: HepG2 Attagene CIS-FACTORIAL M06 internal marker reporter; actives raise or lower the signal
Method in brief: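 Fluorescence-labelled RT-PCR products from cis-promoter reporter units, cut with HpaI and resolved by capillary electrophoresis, give the signal. Cells are human HepG2, dosed for 24 h. Serves as background control, fitted relative to DMSO.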

[6] = target: Hypoxia-inducible factor 1-alpha (Homo sapiens) (UniProt Q16665); assay: ATG_HIF1a_CIS: Attagene CIS-FACTORIAL HepG2 Assay for human Hypoxia Inducible Factor 1 (HIF1A) (AID 2282951); conditions: HepG2 Attagene cis-factorial HIF1a reporter transcription; actives raise or lower the signal
Hypoxia-inducible factor 1-alpha (Homo sapiens), sequence (Q16665 whole entry, looked up): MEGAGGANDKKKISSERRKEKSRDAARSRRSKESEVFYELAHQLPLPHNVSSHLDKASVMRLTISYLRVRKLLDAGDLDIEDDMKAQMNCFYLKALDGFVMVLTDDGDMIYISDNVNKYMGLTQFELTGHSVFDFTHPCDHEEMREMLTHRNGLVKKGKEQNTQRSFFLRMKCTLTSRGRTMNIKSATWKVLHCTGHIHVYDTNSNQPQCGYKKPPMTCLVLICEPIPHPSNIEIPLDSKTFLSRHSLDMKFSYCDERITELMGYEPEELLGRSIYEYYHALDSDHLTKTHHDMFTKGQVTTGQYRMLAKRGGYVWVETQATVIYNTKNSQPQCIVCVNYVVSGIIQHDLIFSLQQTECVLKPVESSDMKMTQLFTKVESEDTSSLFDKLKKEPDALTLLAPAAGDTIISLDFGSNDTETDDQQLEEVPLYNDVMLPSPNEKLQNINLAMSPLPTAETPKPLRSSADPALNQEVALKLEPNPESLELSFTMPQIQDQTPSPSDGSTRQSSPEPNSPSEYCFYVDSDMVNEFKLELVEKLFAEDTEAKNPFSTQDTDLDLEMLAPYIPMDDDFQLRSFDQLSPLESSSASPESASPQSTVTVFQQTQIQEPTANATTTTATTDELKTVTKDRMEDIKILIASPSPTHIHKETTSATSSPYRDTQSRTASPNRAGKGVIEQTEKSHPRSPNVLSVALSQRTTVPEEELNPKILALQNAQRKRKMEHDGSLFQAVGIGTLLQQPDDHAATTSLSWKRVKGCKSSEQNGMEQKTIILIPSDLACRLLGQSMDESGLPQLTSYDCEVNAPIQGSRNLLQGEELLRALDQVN
Method in brief: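 HepG2, transient cis-reporter library, 24 h dosing. RNA → RT (oligo dT) → PCR → 6-FAM primer extension → HpaI → CE. Bidirectional curve fit vs DMSO.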

[7] = target: Hepatocyte nuclear factor 6 (Homo sapiens) (UniProt Q9UBC0); assay: ATG_HNF6_CIS: Attagene CIS-FACTORIAL HepG2 Assay for human Hepatocyte Nuclear Factor 6 (HNF6) (AID 2282952); conditions: HepG2 Attagene cis-factorial HNF6 reporter transcription; actives raise or lower the signal
Hepatocyte nuclear factor 6 (Homo sapiens), sequence (Q9UBC0 whole entry, looked up): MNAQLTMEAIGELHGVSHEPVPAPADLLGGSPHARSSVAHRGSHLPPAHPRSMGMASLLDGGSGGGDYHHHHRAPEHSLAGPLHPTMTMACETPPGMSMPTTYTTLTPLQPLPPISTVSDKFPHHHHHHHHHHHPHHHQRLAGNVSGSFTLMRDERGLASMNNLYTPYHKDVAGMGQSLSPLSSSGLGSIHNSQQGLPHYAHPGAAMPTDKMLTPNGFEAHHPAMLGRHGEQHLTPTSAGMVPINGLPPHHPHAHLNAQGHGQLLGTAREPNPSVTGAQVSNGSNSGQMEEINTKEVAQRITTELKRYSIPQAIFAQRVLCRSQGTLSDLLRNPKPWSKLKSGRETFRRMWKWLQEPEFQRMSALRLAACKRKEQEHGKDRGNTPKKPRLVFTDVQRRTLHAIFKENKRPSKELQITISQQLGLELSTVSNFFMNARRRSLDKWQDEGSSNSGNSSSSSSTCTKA
Method in brief: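 Activity values derive from bidirectional fitting against DMSO of reporter mRNA levels, measured by capillary electrophoresis of labelled RT-PCR products from HepG2 cells exposed 24 h.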

[8] = target: Heat shock factor protein 1 (Homo sapiens) (UniProt Q00613); assay: ATG_HSE_CIS: Attagene CIS-FACTORIAL HepG2 Assay for human Heat Shock Transcription Factor 1 (HSE) (AID 2282953); conditions: HepG2 HSE cis-reporter, Attagene RNA transcription; actives raise or lower the signal
Heat shock factor protein 1 (Homo sapiens), sequence (Q00613 whole entry, looked up): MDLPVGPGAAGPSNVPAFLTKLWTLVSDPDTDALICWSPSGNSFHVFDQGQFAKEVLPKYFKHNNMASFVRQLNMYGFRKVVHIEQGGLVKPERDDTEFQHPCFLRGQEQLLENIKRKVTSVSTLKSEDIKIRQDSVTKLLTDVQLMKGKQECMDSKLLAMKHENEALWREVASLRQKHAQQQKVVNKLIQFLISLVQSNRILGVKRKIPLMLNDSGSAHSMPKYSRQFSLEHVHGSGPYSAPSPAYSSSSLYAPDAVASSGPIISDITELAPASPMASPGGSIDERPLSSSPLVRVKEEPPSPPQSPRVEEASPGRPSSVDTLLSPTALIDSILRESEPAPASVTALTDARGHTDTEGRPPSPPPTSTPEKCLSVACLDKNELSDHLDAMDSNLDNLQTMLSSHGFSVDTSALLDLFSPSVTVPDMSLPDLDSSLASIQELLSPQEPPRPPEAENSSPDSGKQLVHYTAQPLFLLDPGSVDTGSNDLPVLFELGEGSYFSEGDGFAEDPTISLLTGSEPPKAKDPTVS
Method in brief: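 After a 24 h incubation with test chemical, transfected HepG2 cells were harvested for RNA; reporter transcripts were measured by RT-PCR and capillary electrophoresis. Values reflect gain or loss of signal relative to DMSO.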

[9] = ATG_MRE_CIS: Attagene CIS-FACTORIAL HepG2 Assay for human Metal Responsive Element (MRE) (AID 2282954); conditions: HepG2 MRE cis-reporter transcription, Attagene multiplex; actives raise or lower the signal
Method in brief: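 Measured here is mRNA induction from an MRE cis-element reporter in HepG2 after 24 h, quantified by fluorescence of labelled RT-PCR products on capillary electrophoresis; gain- and loss-of-signal fits use DMSO as baseline.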

Measured: outcome

CCCC=C(C=O)CC
inactive: all assays above

Nc1cccc(N)n1
not listed: [5] | [9]
inactive: all other assays above

Cc1ccc(S(=O)(=O)N=C=O)cc1
inactive: all assays above

Cc1cccc(C(C)(C)C)c1O
not listed: [5]
inactive: all other assays above

CCCCCCCCCCCCCc1ccccc1
not listed: [5]
inactive: all other assays above

CC(C)[N+](C)(CCOC(=O)C1c2ccccc2Oc2ccccc21)C(C)C
not listed: [6]
inactive: all other assays above

CCCCCCCCCCCCCC(=O)OC(C)C
inactive: all assays above

CCCCCOC(=O)CCCCC
inactive: all assays above

COC(Cc1ccccc1)OC
inactive: all assays above

CC(CCC(=O)O)(c1ccc(O)cc1)c1ccc(O)cc1
not listed: [6]
inactive: all other assays above

Cc1c(Cl)cccc1Cl
inactive: all assays above

CC(C)(C)N
inactive: all assays above

CC1(C)C(=O)N(CO)C(=O)N1CO
inactive: all assays above

CCOC(=O)c1ccc(C)cc1
inactive: all assays above

C=CC(=O)NCOCCCC
not listed: [5]
inactive: all other assays above

CCc1cccc(C)c1N
inactive: all assays above

CCOC(=O)OC(=O)OCC
not listed: [5]
inactive: all other assays above

O=C1CCCCC1C1CCCCC1 (stereo not drawn)
inactive: all assays above

CC(=O)OC(C)c1ccccc1 (stereo not drawn)
not listed: [5]
inactive: all other assays above

CC(C)c1ccc(O)c(C(C)C)c1
inactive: all assays above

CC1C(C)(C)C2=C(C(=O)CCC2)C1(C)C (stereo not drawn)
not listed: [5]
inactive: all other assays above

C=CCCCCCCCCO
inactive: all assays above

O=c1c(O)c(-c2ccc(O)cc2O)oc2cc(O)cc(O)c12
not listed: [6]
inactive: all other assays above

CC(=O)OCCc1ccccc1
not listed: [5]
inactive: all other assays above

C=C(C)OC(C)=O
not listed: [5]
inactive: all other assays above

CC(c1cc(C(C)(C)C)cc(C(C)(C)C)c1O)c1cc(C(C)(C)C)cc(C(C)(C)C)c1O
inactive: all assays above

CC1(C)[C@@H]2CC[C@@]1(C)C(=O)C2
not listed: [5]
inactive: all other assays above

C=CCOC(=O)c1ccc(C(=O)OCC=C)c(C(=O)OCC=C)c1
inactive: all assays above

— PubChem BioAssay (EPA / NIEHS)
